Test results from PubChem BioAssay AID1159580 (chemical genetic matrix, 2015).
About 2,000 (36%) of roughly 5,500 compounds were called active. About 18% were inconclusive and are not listed. Rule as the data show it: active = normalized growth mostly below about 0.91 (no sharp cut-off); inconclusive = no clear call, values can overlap the other calls; inactive = mostly above about 0.92. The list shows a part of the results.

Test: chemical genetic growth profiling, strain panel (AID 1159580);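 also: tested at 20 µM; growth read once vehicle control cultures reached saturation at 30 °C; 1 = growth at the plate median or of vehicle wells; lower values mean less growth of the strain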
Conditions: growth OD

Measured: normalized growth

CC1=NN(c2ccccc2)C(=O)C1
inactive: S. cerevisiae deletion strains, locus YJR075W, strain HOC1, active compounds read low 0.979 | S. cerevisiae deletion strains, locus YKL009W, strain mrt4, active compounds read low 0.991 | S. cerevisiae deletion strains, locus YKL068W, active compounds read low 0.98 | S. cerevisiae deletion strains, locus YKL085W, strain MDH1 (second series), active compounds read low 0.963 | S. cerevisiae deletion strains, locus YKL085W, strain MDH1, active compounds read low 0.963 | S. cerevisiae deletion strains, locus YKL160W, strain elf1, active compounds read low 0.951 | S. cerevisiae deletion strains, locus YKL190W, strain CNB1, active compounds read low 0.994 | S. cerevisiae deletion strains, locus YKR001C, strain vps1, active compounds read low 0.961 | S. cerevisiae deletion strains, locus YKR026C, strain gcn3, active compounds read low 0.994 | S. cerevisiae deletion strains, locus YKR091W, strain srl3, active compounds read low 0.986 | S. cerevisiae deletion strains, locus YLL001W, strain dnm1, active compounds read low 0.951 | S. cerevisiae deletion strains, locus YLL026W, active compounds read low 0.984 | S. cerevisiae deletion strains, locus YLL041C, strain sdh2, active compounds read low 0.99 | S. cerevisiae deletion strains, locus YLR027C, strain aat2, active compounds read low 0.994 | S. cerevisiae deletion strains, locus YLR039C, strain RIC1, active compounds read low 0.782 | S. cerevisiae deletion strains, locus YLR058C, strain SHM2, active compounds read low 0.965 | S. cerevisiae deletion strains, locus YLR102C, strain apc9, active compounds read low 1 | S. cerevisiae deletion strains, locus YLR221C, strain rsa3, active compounds read low 0.961 | S. cerevisiae deletion strains, locus YLR258W, strain gsy2, active compounds read low 0.957 | S. cerevisiae deletion strains, locus YLR262C, strain YPT6 (second series), active compounds read low 0.915 | S. cerevisiae deletion strains, locus YLR262C, strain YPT6, active compounds read low 0.725 | S. cerevisiae deletion strains, locus YLR268W, strain sec22, active compounds read low 0.908 | S. cerevisiae deletion strains, locus YLR320W, strain mms22, active compounds read low 0.962 | S. cerevisiae deletion strains, locus YLR330W, strain CHS5, active compounds read low 0.988 | S. cerevisiae deletion strains, locus YLR342W, strain FKS1 (second series), active compounds read low 0.832 | S. cerevisiae deletion strains, locus YLR342W, strain FKS1, active compounds read low 0.987 | S. cerevisiae deletion strains, locus YLR357W, strain rsc2, active compounds read low 1 | S. cerevisiae deletion strains, locus YLR370C, strain arc18, active compounds read low 0.987 | S. cerevisiae deletion strains, locus YLR371W, strain rom2, active compounds read low 0.913 | S. cerevisiae deletion strains, locus YLR384C, strain iki3, active compounds read low 0.982 | S. cerevisiae deletion strains, locus YML016C, strain PPZ1, active compounds read low 0.979 | S. cerevisiae deletion strains, locus YML032C, strain rad52, active compounds read low 0.922 | S. cerevisiae deletion strains, locus YML120C, strain ndi1, active compounds read low 0.974 | S. cerevisiae deletion strains, locus YML124C, strain tub3, active compounds read low 0.984 | S. cerevisiae deletion strains, locus YMR058W, strain fet3, active compounds read low 0.922 | S. cerevisiae deletion strains, locus YMR078C, strain ctf18, active compounds read low 0.969 | S. cerevisiae deletion strains, locus YMR125W, strain sto1, active compounds read low 0.998 | S. cerevisiae deletion strains, locus YMR129W, active compounds read low 0.996 | S. cerevisiae deletion strains, locus YMR205C, strain PFK2, active compounds read low 0.958 | S. cerevisiae deletion strains, locus YMR223W, strain ubp8, active compounds read low 0.925 | S. cerevisiae deletion strains, locus YMR231W, strain pep5, active compounds read low 0.984 | S. cerevisiae deletion strains, locus YMR263W, strain SAP30, active compounds read low 0.97 | S. cerevisiae deletion strains, locus YMR307W, strain GAS1, active compounds read low 0.7 | S. cerevisiae deletion strains, locus YNL067W, strain RPL9B, active compounds read low 0.992 | S. cerevisiae deletion strains, locus YNL071W, strain lat1, active compounds read low 0.922 | S. cerevisiae deletion strains, locus YNL128W, strain TEP1, active compounds read low 0.969 | S. cerevisiae deletion strains, locus YNL209W, strain ssb2, active compounds read low 0.993 | S. cerevisiae deletion strains, locus YNL233W, strain BNI4, active compounds read low 0.993 | S. cerevisiae deletion strains, locus YNL248C, strain rpa49, active compounds read low 0.973 | S. cerevisiae deletion strains, locus YNL250W, strain rad50, active compounds read low 0.957 | S. cerevisiae deletion strains, locus YNL271C, strain bni1, active compounds read low 0.925 | S. cerevisiae deletion strains, locus YNL298W, strain CLA4, active compounds read low 0.951 | S. cerevisiae deletion strains, locus YNL322C, strain KRE1 (second series), active compounds read low 0.977 | S. cerevisiae deletion strains, locus YNL322C, strain KRE1, active compounds read low 0.985 | S. cerevisiae deletion strains, locus YNR049C, strain mso1, active compounds read low 0.992 | S. cerevisiae deletion strains, locus YNR052C, strain pop2, active compounds read low 0.942 | S. cerevisiae deletion strains, locus YOL006C, strain TOP1, active compounds read low 0.997 | S. cerevisiae deletion strains, locus YOL012C, strain htz1 0.753 | S. cerevisiae deletion strains, locus YOL147C, strain pex11, active compounds read low 0.979 | S. cerevisiae deletion strains, locus YOR001W, strain rrp6, active compounds read low 0.972 | S. cerevisiae deletion strains, locus YOR061W, strain CKA2, active compounds read low 0.98 | S. cerevisiae deletion strains, locus YOR069W, strain VPS5, active compounds read low 0.982 | S. cerevisiae deletion strains, locus YOR070C, strain gyp1, active compounds read low 0.995 | S. cerevisiae deletion strains, locus YOR080W, strain dia2, active compounds read low 0.97 | S. cerevisiae deletion strains, locus YOR083W, strain WHI5, active compounds read low 0.939 | S. cerevisiae deletion strains, locus YOR106W, strain vam3, active compounds read low 0.959 | S. cerevisiae deletion strains, locus YOR136W, strain idh2, active compounds read low 0.966 | S. cerevisiae deletion strains, locus YOR144C, strain elg1, active compounds read low 0.988 | S. cerevisiae deletion strains, locus YOR184W, strain ser1, active compounds read low 0.927 | S. cerevisiae deletion strains, locus YOR265W, strain rbl2, active compounds read low 0.988 | S. cerevisiae deletion strains, locus YOR270C, strain vph1, active compounds read low 1.03 | S. cerevisiae deletion strains, locus YOR290C, strain snf2, active compounds read low 0.938 | S. cerevisiae deletion strains, locus YOR316C, strain cot1, active compounds read low 0.984 | S. cerevisiae deletion strains, locus YPL051W, strain arl3, active compounds read low 0.954 | S. cerevisiae deletion strains, locus YPL078C, strain atp4, active compounds read low 0.971 | S. cerevisiae deletion strains, locus YPL106C, strain sse1, active compounds read low 1.01 | S. cerevisiae deletion strains, locus YPL240C, strain hsp82, active compounds read low 0.987 | S. cerevisiae deletion strains, locus YPL241C, strain CIN2, active compounds read low 0.986 | S. cerevisiae deletion strains, locus YPR119W, strain clb2, active compounds read low 0.987 | S. cerevisiae deletion strains, locus YPR141C, strain kar3, active compounds read low 0.947 | S. cerevisiae deletion strains, locus YPR163C, strain tif3, active compounds read low 0.968 | S. cerevisiae deletion strains, locus YPR167C, strain met16, active compounds read low 0.969 | S. cerevisiae deletion strains, strain wtn01, active compounds read low 0.928 | S. cerevisiae strains, strain wild type, active compounds read low 0.98
active: S. cerevisiae deletion strains, locus YLR418C, strain cdc73, active compounds read low 0.78 | S. cerevisiae deletion strains, locus YNL307C, strain MCK1, active compounds read low 0.796
